Compound activity as filed in PubChem BioAssay.
Mtb FBA inh = Mtb fructose-bisphosphate aldolase inhibition; P9WQA3; purified M. tuberculosis FBA, fluorescence read-out; inhibition, % at 1 µM; 360,000 compounds, 2.3% hits; in the data active = inhibition above about 27%
Target sequence (P9WQA3 whole entry, looked up): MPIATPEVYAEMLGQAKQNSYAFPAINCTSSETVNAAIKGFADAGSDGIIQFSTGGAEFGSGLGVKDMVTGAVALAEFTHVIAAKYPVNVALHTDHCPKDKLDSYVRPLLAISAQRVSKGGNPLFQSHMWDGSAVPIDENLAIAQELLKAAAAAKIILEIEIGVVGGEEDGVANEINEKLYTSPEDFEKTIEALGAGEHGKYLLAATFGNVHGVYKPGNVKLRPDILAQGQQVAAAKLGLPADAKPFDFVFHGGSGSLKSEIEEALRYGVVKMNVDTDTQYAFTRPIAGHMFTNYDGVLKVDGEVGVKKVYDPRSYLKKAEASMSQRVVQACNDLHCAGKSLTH
Mtb BioA inh = blocks M. tuberculosis BioA enzyme activity. purified M. tuberculosis BioA enzyme, plate reader. inhibition, % at 9.99 µM. 360,000 compounds, 0.096% hits; in the data active = inhibition above about 40%
GDH-TPI counter = inhibits GDH-TPI coupling enzymes, artifact for Mtb FBA screen; GDH-TPI coupled enzyme counterscreen, NADH absorbance; inhibition, % at 4.8 µM; 360,000 compounds, 1.2% hits; AID 588335; in the data active = inhibition above about 30%
BH1578 lux ind = quorum light induction in luxS cqsA deficient V. cholerae | V. cholerae BH1578 lux reporter, luminescence, 6 h | activation, % at 18.7 µM | 350,000 compounds, 0.16% hits | AID 588436; in the data active = activation mostly above about 9.7%, no sharp cut-off
Large screens that a line does not name were inactive. An excerpt weighted towards active compounds, which were near 3% of everything screened.

O=C(NCc1ccco1)c1cccn2c(=O)c3sccc3nc12	none
CO[C@@H]1CN(C)C(=O)c2cc(NC(=O)Nc3ccccc3Cl)ccc2OC[C@@H](C)N(S(C)(=O)=O)C[C@H]1C	none (no result: Mtb FBA inh, GDH-TPI counter, BH1578 lux ind)
Cc1c(CCC(=O)O)c(=O)oc2c(C)c(OCc3cc4c(cc3Cl)OCO4)ccc12	none
Cc1ccc2nc(C)c(C(=O)N/N=C/c3ccc(N4CCOCC4)cc3)cc2c1	GDH-TPI counter 41 (no result: Mtb BioA inh)
CNC[C@@H]1Oc2ncc(-c3cccc(F)c3)cc2C(=O)N([C@@H](C)CO)C[C@@H]1C	none (no result: Mtb FBA inh, GDH-TPI counter, BH1578 lux ind)
COc1ccc(NC(=O)Nc2ccc3c(c2)C(=O)N([C@H](C)CO)C[C@@H](C)[C@@H](CN(C)S(=O)(=O)c2ccccc2)O3)cc1	none (no result: Mtb FBA inh, GDH-TPI counter, BH1578 lux ind)
COc1ccc(NC(=O)Nc2ccc3c(c2)[C@H]2C[C@@H](CC(=O)N4CCCCC4)O[C@H](CO)[C@H]2O3)cc1	none (no result: Mtb FBA inh, GDH-TPI counter, BH1578 lux ind)
O=C(O)c1ccc2c(c1)C(=O)N(c1ccc(Cl)cn1)C2=O	none
O=C(NCc1cccnc1)c1cnc2sccn2c1=O	GDH-TPI counter 41
COC(CNC(=O)c1ccc2nc(-c3ccccc3)c(-c3ccccc3)nc2c1)OC	none (no result: Mtb BioA inh)
CC(C)COc1nc2ccccc2nc1N1CCN(C)CC1	none (no result: Mtb BioA inh)
COc1ccc(S(=O)(=O)NNC(=O)c2ccccc2-n2cccc2)cc1	none
C[C@@H]1CN([C@H](C)CO)S(=O)(=O)c2ccc(C#CC3CC3)cc2O[C@H]1CN(C)C(=O)CC1CC1	none (no result: Mtb FBA inh, GDH-TPI counter, BH1578 lux ind)
CC1(C)Cc2ccccc2-c2nc(NCCCO)n(-c3ccccc3)c(=O)c21	Mtb FBA inh 198.2
O=C(O)c1ccc(-c2nc3ccccc3[nH]2)cc1	Mtb FBA inh active (no result: Mtb BioA inh)
CCn1c2ccccc2c2cc(C#N)c(N)nc21	Mtb FBA inh 106.5
COc1ccccc1C(=O)OCC#CCSc1nnc(-c2cccc3ccccc23)o1	none
O=C(CN1C(=O)NC2(CCCCC2)C1=O)Oc1ccc2ccc(=O)oc2c1	Mtb FBA inh active
CNc1oc(-c2ccccc2)nc1C#N	Mtb FBA inh 181
O=C(CN1CCN(C2CCCCC2)CC1)Nc1cccc2ccccc12	GDH-TPI counter 32
Cc1ccc(C)c(N2CCN(S(=O)(=O)c3c(C)noc3/C=C/N(C)C)CC2)c1	GDH-TPI counter 36.1
c1ccc(-c2c3ccccc3nc3[nH]c4ccccc4c23)cc1	Mtb FBA inh 31.4
C=CCNC(=O)CSc1nc2sc3c(c2c(=O)n1CCC)CCC3	none
CN(C)N=Nc1ccc(S(=O)(=O)/N=C(\O)c2ccccc2)cc1	GDH-TPI counter 39
Cc1c(C)c2c(OCC(=O)Nc3cccnc3)cc3c(c2oc1=O)CCC(C)(C)O3	none
CCCCOc1ccc(C(=O)NCCc2cccs2)cc1	none (no result: Mtb BioA inh)
COc1ccccc1C(=O)N/N=C(\C)CC(=O)Nc1ccccc1NC(C)=O	none
CC(/C=C/C=C/c1ccccc1)=N/NC(=O)C(O)c1ccccc1 (configuration not stated)	GDH-TPI counter 50.2
Fc1ccc(-c2nc3ccccc3[nH]2)cc1	none (no result: Mtb BioA inh)
O=c1[nH]c(NCCCO)nc2c1C1(CCCC1)Cc1ccccc1-2	Mtb FBA inh 183.8
CCc1cc(=O)oc2cc(C)cc(OCC(=O)N3CCC(C(=O)NC(C)C)(c4ccccc4)CC3)c12	Mtb FBA inh 66.4
COc1ccc2oc(C(=O)Nc3nc4ccccc4[nH]3)c(C)c2c1	GDH-TPI counter 44.5
Cc1cc(N/N=C/c2ccc(O)cc2)nc(NS(=O)(=O)c2ccccc2)n1	GDH-TPI counter 74
COc1ccc(NC(=O)Nc2ccc3c(c2)C(=O)N([C@H](C)CO)C[C@H](C)[C@@H](CN(C)S(=O)(=O)c2c(C)noc2C)OCCCC[C@@H](C)O3)cc1	none (no result: Mtb FBA inh, GDH-TPI counter, BH1578 lux ind)
Cc1nc(/C=C\C(=O)O)c2cc(C)oc2n1	Mtb FBA inh active (no result: Mtb BioA inh)
O=C(NCC[C@@H]1CC[C@H](NC(=O)C2CC2)[C@H](CO)O1)c1cc(Cl)cc(Cl)c1	none (no result: Mtb FBA inh, GDH-TPI counter, BH1578 lux ind)
C[C@@H]1CN([C@H](C)CO)C(=O)c2cc(C#CC(C)(C)O)cnc2O[C@@H]1CN(C)C(=O)CN(C)C	none (no result: Mtb FBA inh, GDH-TPI counter, BH1578 lux ind)
COc1ccc(Cl)cc1-n1c(=S)sc2c(=O)[nH]c(SCC(=O)NCC3CCCO3)nc21 (configuration not stated)	GDH-TPI counter 38 (no result: Mtb BioA inh)
Cc1ccc(S(=O)(=O)N[C@H]2CC[C@H](CCn3cc(C4CCCCC4)nn3)O[C@H]2CO)cc1	none (no result: Mtb FBA inh, GDH-TPI counter, BH1578 lux ind)
